Test results from publication PMC5700166.
Substitutions are numbered along the chain they refer to.

Assays:
Experiment in all cases: protein-binding microarray (PBM); PBM: ~300 nM protein, 6 mM HEPES pH 7.8, 80 mM KCl, 0.5 mM EDTA, 0.5 mM EGTA, 6% glycerol, 35 ng/ul poly-dIdC, 1% milk, 1 h, room temperature; Ap Aiptasia and Nv Nematostella (sea anemones) / Co Capsaspora / Aq Amphimedon (sponge) / Dm Drosophila / Hu human; RHD is the Rel homology domain; high values mean tight binding
Settings in all cases: dsDNA, one strand shown
GST-Ap-NF-kB RHD = molecular target: T1, GST-Ap-NF-kB RHD (Exaiptasia pallida (Aiptasia), UniProt A0A913YAJ5 2-422)
T1 sequence: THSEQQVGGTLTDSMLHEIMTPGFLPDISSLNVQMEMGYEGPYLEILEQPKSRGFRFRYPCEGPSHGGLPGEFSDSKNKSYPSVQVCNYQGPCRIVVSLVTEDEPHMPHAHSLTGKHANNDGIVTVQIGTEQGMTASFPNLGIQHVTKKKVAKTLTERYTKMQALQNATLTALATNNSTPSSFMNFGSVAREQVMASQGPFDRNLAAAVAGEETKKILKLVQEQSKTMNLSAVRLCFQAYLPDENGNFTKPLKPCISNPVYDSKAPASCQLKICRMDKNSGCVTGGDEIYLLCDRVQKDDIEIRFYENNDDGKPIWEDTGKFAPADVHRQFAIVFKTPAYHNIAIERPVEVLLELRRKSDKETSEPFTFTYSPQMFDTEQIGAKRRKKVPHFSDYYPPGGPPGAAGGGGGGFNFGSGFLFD

[1] = molecular target: T2, GST-Nv-NF-kB (Cys allele) (Nematostella vectensis, UniProt E5G601 2-411)
T2 sequence: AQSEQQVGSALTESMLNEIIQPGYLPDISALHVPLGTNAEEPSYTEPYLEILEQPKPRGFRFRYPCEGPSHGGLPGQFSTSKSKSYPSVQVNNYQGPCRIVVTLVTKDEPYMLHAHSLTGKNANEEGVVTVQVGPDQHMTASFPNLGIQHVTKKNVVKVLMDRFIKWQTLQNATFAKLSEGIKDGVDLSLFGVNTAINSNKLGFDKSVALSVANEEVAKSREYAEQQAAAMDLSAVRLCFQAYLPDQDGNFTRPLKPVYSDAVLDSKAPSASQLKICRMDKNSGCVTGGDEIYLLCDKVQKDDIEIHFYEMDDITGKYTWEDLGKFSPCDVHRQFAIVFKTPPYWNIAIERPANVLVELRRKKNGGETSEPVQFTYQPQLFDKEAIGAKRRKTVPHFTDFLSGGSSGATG

[2] = molecular target: T3, GST-Nv-NF-kB (Ser allele) (Nematostella vectensis, UniProt A7UNT2 2-411)
T3 sequence: T2 sequence with Q21R, C66S, S207N, E215Q, V217A, E225K, A268E, D399E

GST-Co-NF-kB = molecular target: T4, GST-Co-NF-kB (Capsaspora owczarzaki, UniProt F1ARL5 200-546)
T4 sequence: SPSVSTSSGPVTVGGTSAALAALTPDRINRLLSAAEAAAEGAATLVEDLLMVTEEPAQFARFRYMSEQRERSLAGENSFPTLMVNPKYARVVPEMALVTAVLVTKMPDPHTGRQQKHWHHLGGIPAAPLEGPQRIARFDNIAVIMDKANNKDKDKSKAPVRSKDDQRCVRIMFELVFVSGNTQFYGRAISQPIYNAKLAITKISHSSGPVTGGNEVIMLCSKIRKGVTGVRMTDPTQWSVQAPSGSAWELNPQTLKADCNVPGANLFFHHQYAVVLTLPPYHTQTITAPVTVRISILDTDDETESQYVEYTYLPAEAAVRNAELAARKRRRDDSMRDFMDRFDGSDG

GST-Dm-Relish = molecular target: T5, GST-Dm-Relish (Drosophila melanogaster, UniProt Q94527 99-473)
T5 sequence: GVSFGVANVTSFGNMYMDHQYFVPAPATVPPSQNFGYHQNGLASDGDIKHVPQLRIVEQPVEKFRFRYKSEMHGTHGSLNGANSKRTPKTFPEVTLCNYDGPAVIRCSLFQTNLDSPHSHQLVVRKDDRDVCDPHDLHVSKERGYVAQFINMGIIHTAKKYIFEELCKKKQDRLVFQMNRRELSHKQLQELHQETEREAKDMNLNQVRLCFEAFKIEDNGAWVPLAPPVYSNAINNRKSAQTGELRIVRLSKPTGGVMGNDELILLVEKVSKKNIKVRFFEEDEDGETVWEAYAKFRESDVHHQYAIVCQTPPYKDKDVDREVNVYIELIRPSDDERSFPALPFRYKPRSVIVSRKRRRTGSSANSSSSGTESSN

GST-Aq-NF-kB = molecular target: T6, GST-Aq-NF-kB (Amphimedon queenslandica, UniProt A9Y5G7 2-389)
T6 sequence: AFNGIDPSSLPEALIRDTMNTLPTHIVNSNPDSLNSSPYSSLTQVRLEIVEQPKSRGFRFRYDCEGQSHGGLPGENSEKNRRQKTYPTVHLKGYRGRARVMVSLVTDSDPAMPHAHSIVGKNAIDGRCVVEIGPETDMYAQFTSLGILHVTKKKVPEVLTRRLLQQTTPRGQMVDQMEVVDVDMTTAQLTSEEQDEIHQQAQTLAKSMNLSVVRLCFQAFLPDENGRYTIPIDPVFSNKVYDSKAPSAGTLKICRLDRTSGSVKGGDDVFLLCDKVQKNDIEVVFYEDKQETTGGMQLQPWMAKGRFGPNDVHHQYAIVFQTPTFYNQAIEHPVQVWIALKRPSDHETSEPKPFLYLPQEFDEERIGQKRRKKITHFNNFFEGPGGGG

GST-Hu-p50 = GST-Hu-p50 (Homo sapiens, UniProt P19838 7-356)
GST-Hu-p50, sequence (P19838 7-356): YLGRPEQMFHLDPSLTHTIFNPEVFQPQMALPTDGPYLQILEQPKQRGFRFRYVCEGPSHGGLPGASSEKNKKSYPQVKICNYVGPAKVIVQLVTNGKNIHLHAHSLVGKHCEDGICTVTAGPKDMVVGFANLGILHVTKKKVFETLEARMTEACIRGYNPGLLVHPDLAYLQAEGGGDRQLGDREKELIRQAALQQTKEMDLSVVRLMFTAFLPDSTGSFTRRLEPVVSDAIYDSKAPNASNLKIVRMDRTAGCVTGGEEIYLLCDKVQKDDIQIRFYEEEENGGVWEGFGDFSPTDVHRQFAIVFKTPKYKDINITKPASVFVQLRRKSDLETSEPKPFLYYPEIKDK

Sequence | binding signal (GST-Ap-NF-kB RHD) [z-score] | binding signal [1] [z-score] | binding signal [2] [z-score] | binding signal (GST-Co-NF-kB) [z-score] | binding signal (GST-Dm-Relish) [z-score] | binding signal (GST-Aq-NF-kB) [z-score] | binding signal (GST-Hu-p50) [z-score]
CCGATTAACATCAAAAAGTCCCCTGATGTTAATCGGGTCTTGATTCGCTTGACGCTGCTG | 9.45 | 10.8 | 11.1 | 5.57 | 10 | 8.93 | 7.85
CCGATTAACATCAAGGGGGGTGCTGATGTTAATCGGGTCTTGATTCGCTTGACGCTGCTG | 4.44 | 3.89 | 3.43 | 3.26 | 4.11 | 4.32 | 4.67
CCGATTAACATCAATCTCCCCCATGATGTTAATCGGGTCTTGATTCGCTTGACGCTGCTG | 6.53 | 4.32 | 6.24 | 8.65 | 2.05 | 3.51 | 5.94
CCGATTAACATCAAAACTCCCCGTGATGTTAATCGGGTCTTGATTCGCTTGACGCTGCTG | 7.7 | 6.47 | 6.9 | 5.87 | 7.5 | 6.24 | 5.74
CCGATTAACATCAAGGGGGGTATTGATGTTAATCGGGTCTTGATTCGCTTGACGCTGCTG | 6 | 4.4 | 3.99 | 4.22 | 5.14 | 5.2 | 4.8
CCGATTAACATCAGAATCTCCCCTGATGTTAATCGGGTCTTGATTCGCTTGACGCTGCTG | 7.81 | 6.42 | 6.73 | 6.25 | 3.02 | 5.81 | 5.32
CCGATTAACATCAGGGGTAATTATGATGTTAATCGGGTCTTGATTCGCTTGACGCTGCTG | 3.8 | 4.02 | 4.62 | 6.05 | 2.03 | 3.96 | 4.51
CCGATTAACATCAAACTCCCCCTTGATGTTAATCGGGTCTTGATTCGCTTGACGCTGCTG | 8.05 | 6.74 | 8.38 | 6.26 | 6.54 | 6.59 | 7.29
CCGATTAACATCACGTTTTCCCCTGATGTTAATCGGGTCTTGATTCGCTTGACGCTGCTG | 7.13 | 7.87 | 10.1 | 8.47 | 4.49 | 5.5 | 5.96
CCGATTAACATCAAATATTCCCCTGATGTTAATCGGGTCTTGATTCGCTTGACGCTGCTG | 8.25 | 10.7 | 11 | 10.1 | 7.22 | 8.12 | 6.65
CCGATTAACATCAGGGAATACCCTGATGTTAATCGGGTCTTGATTCGCTTGACGCTGCTG | 8.89 | 11.2 | 8.44 | 3.79 | 9.63 | 10.2 | 6.01
CCGATTAACATCAATATAACCCCTGATGTTAATCGGGTCTTGATTCGCTTGACGCTGCTG | 3.99 | 2.48 | 2.08 | 2.11 | 2.05 | 2.37 | 2.73
CCGATTAACATCAGCGGGAATCCTGATGTTAATCGGGTCTTGATTCGCTTGACGCTGCTG | 2.44 | 3.26 | 2.64 | 2.25 | 6.33 | 3.03 | 2.21
CCGATTAACATCACGGAACCCCCTGATGTTAATCGGGTCTTGATTCGCTTGACGCTGCTG | 7.51 | 4.89 | 6.13 | 2.13 | 9.21 | 5.54 | 5.79
CCGATTAACATCAAAAACCCCCCTGATGTTAATCGGGTCTTGATTCGCTTGACGCTGCTG | 10.5 | 9.26 | 9.71 | 5.82 | 11.3 | 8.84 | 7.78
CCGATTAACATCACAGAATTCCCTGATGTTAATCGGGTCTTGATTCGCTTGACGCTGCTG | 5.09 | 6.44 | 6.81 | 3.6 | 4.28 | 5.42 | 4.93
CCGATTAACATCAGGATTGTCCCTGATGTTAATCGGGTCTTGATTCGCTTGACGCTGCTG | 2.96 | 3.96 | 2.92 | 1.06 | 1.57 | 5.51 | 2.84
